From PubChem BioAssay
Active and inactive are the calls of the source.

How the values were obtained:
[1] = test system: Plasmodium falciparum Sir2 (PF13_0152, Sir2A); test: Plasmodium falciparum Sir2A binding compounds – biochemical, small-molecule microarray, 635 nm fluorescence, primary screen (AID 1098); conditions: fluorescence 635 nm, higher = more signal;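 also: score merges spot fluorescence intensity with its signal-to-noise ratio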
[2] = probe aDKK1 binding to arrayed compounds – biochemical, biotinylated probe, 635/667 nm fluorescence, primary screen (AID 1099); conditions: small-molecule microarray, higher = more signal;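 also: score merges 667nm spot fluorescence with signal to noise across triplicate slides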
[3] = probe aCHRDL2 binding to arrayed compounds – biochemical, biotinylated probe, 635/667 nm fluorescence, primary screen (AID 1100); conditions: small-molecule microarray, higher = more signal
[4] = change in splice reporter luminescence, either direction, cell-based, HEK293, spliceosome inhibition project, primary screen (AID 1101); conditions: HEK293 splicing luciferase reporter, 24 h, higher = more signal, called active from +8 up or from −8 down;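 also: HEK293 cells carrying a splicing-competent luciferase reporter gene; test concentration not given here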
[5] = target: Fibroblast growth factor 10 (Homo sapiens) (UniProt O15520); test: compounds binding fibroblast growth factor 10 – biochemical, small-molecule microarray, 635 nm fluorescence, primary screen (AID 1102); conditions: FGF10 binding, fluorescence 635 nm, higher = more signal
Chain of Fibroblast growth factor 10 (Homo sapiens) (O15520 whole entry, looked up): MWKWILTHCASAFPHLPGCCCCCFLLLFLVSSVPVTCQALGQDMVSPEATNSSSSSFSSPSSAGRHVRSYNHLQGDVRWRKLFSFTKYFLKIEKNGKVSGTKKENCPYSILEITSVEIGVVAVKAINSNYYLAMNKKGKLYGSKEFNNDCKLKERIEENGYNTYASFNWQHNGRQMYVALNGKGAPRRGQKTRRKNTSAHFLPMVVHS

[6] = test system: glycogen synthase kinase-3 (GSK3A per assay name; protocol says GSK3B); test: compounds binding glycogen synthase kinase-3 – biochemical, small-molecule microarray, 635 nm fluorescence, GSK3A, primary screen (AID 1103); conditions: fluorescence 635 nm, higher = more signal; also: the record names both GSK3A and GSK3B
[7] = target: Epidermal growth factor receptor (Homo sapiens) (UniProt P00533); test: compounds binding epidermal growth factor receptor – biochemical, small-molecule microarray, 635 nm fluorescence, primary screen (AID 1104); conditions: EGFR binding, higher = more signal;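 also: score merges 667 nm emission intensity with spot signal to noise over triplicate slides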
Chain of Epidermal growth factor receptor (Homo sapiens) (P00533 whole entry, looked up): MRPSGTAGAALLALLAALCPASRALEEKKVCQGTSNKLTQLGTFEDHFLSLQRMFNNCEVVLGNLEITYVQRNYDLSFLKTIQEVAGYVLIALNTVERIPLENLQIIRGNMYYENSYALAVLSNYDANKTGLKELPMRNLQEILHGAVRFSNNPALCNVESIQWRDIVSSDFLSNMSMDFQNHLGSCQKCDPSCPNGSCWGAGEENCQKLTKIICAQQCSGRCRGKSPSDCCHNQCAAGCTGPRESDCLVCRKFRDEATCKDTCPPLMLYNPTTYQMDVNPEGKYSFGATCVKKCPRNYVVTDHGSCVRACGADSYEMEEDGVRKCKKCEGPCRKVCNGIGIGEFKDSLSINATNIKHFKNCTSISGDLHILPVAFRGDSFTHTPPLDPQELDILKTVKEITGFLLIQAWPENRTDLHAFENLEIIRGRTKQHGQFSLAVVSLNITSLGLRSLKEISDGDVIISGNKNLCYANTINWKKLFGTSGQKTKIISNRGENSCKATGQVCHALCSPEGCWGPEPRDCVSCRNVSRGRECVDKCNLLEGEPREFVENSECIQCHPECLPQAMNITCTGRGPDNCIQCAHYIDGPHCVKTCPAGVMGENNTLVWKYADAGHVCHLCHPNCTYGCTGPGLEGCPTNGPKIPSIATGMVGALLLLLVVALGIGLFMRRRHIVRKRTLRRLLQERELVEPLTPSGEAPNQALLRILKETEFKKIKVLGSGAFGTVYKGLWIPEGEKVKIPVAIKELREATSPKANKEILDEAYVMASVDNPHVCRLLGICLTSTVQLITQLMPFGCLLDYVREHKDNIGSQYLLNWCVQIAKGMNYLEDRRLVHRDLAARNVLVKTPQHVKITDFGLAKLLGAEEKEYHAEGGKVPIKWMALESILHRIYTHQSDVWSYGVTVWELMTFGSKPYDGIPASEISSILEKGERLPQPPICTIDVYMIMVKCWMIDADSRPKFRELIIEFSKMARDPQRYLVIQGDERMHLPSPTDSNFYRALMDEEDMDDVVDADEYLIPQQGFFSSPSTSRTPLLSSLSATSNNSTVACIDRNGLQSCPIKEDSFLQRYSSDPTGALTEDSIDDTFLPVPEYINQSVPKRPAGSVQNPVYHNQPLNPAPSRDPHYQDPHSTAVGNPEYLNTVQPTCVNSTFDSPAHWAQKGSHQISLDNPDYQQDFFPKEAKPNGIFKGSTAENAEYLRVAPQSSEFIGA

[8] = target: Follistatin-related protein 3 (Homo sapiens) (UniProt O95633); test: compounds binding follistatin-related protein 3 – biochemical, small-molecule microarray, 635 nm fluorescence, primary screen (AID 1105); conditions: FSTL3 binding, higher = more signal;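 also: score merges emission near 667 nm and signal to noise per printed spot across three slides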
Chain of Follistatin-related protein 3 (Homo sapiens) (O95633 whole entry, looked up): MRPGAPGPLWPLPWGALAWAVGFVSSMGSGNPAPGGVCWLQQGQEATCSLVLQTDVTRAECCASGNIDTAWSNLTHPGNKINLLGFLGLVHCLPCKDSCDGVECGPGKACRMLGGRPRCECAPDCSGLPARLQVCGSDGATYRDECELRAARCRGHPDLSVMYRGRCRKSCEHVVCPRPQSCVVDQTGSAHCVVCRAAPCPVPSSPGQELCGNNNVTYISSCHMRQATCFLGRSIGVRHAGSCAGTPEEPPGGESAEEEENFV

[9] = target: Dickkopf-related protein 1 (Homo sapiens) (UniProt O94907); test: small molecules binding DKK1 protein – biochemical, small-molecule microarray, 635 nm fluorescence scan, primary screen (AID 1106); conditions: higher = more signal;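 also: score merges emission near 667 nm with signal to noise over three replicate slides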
Chain of Dickkopf-related protein 1 (Homo sapiens) (O94907 whole entry, looked up): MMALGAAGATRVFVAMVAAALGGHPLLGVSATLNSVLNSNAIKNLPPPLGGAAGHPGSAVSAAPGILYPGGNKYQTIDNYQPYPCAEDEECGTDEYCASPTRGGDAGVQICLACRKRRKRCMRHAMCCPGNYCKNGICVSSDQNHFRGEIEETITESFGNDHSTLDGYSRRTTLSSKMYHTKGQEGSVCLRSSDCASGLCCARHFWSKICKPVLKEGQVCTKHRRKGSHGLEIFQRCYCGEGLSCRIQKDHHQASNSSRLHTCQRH

[10] = test system: Inhibin beta A chain (activin A); test: small molecules binding activin A – biochemical, small-molecule microarray, 635 nm fluorescence scan, primary screen (AID 1107); conditions: INHBA, higher = more signal;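 also: mouse activin A protein probed at 4.33 µg/mL on printed slides; score merges bound-protein fluorescence near 667 nm with spot signal-to-noise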
[11] = test system: Human papillomavirus type 1a protein E7 (residues 44-93); test: small molecules binding HPV E7 44-93 – biochemical, small-molecule microarray, residues 44-93, 635 nm fluorescence, primary screen (AID 1108); conditions: fluorescence 635 nm, higher = more signal;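 also: E7 fragment applied at 1 µg/mL in TBST for 1 h at 4 C; score combines spot fluorescence with its signal to noise ratio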
[12] = hepatitis C replication reporter changes, two-sided – Huh7 cells, luciferase reporter, HCV replication inhibitor project, primary screen (AID 1109); conditions: Huh7 HCV replicon luciferase reporter, 48 h; higher = more signal;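 also: huh7 hepatoma cells harbouring a luciferase neomycin HCV replicon reporter; luciferase luminescence as measure of HCV replicon replication; test concentration not given here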
[13] = target: Left-right determination factor 2 (Homo sapiens) (UniProt O00292); test: small molecules binding LEFTY2 protein – biochemical, small-molecule microarray, 635 nm fluorescence scan, primary screen (AID 1110); conditions: higher = more signal
Chain of Left-right determination factor 2 (Homo sapiens) (O00292 whole entry, looked up): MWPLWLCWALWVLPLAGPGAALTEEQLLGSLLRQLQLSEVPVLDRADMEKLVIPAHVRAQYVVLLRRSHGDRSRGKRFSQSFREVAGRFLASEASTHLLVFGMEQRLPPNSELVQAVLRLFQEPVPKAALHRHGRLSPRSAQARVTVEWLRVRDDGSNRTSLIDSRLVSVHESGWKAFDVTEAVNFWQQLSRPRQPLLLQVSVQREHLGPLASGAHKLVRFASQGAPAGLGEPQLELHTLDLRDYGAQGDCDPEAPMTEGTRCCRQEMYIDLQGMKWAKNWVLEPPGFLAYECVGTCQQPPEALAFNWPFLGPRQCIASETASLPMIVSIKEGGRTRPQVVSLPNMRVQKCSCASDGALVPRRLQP

[14] = target: Calmodulin-1 (Homo sapiens) (UniProt P0DP23); test: small molecules binding calmodulin-1 with EGTA – biochemical, small-molecule microarray, Cy5-labelled CALM1, profiling panel (AID 1111); conditions: Cy5-CALM1 binding fluorescence, higher = more signal;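 also: labelled calmodulin applied in Tris saline Tween buffer holding calcium plus EGTA and DTT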
[15] = target: Calmodulin-1 (Homo sapiens) (UniProt P0DP23); test: small molecules binding Ca-loaded calmodulin-1 – biochemical, small-molecule microarray, Cy5-labelled CALM1, plus calcium, artefact control for SMM control-protein annotation, profiling panel (AID 1112); conditions: Cy5-CALM1 binding fluorescence, higher = more signal;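 also: score merges spot fluorescence with signal to noise from triplicate slides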
[16] = probe aWnt5a binding to arrayed compounds – biochemical, biotinylated probe, 635/667 nm fluorescence, primary screen (AID 1113); conditions: small-molecule microarray, higher = more signal;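 also: score merges 667 nm fluorescence intensity with signal-to-noise per printed feature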
[17] = probe aShh binding to arrayed compounds – biochemical, biotinylated probe, 635/667 nm fluorescence, primary screen (AID 1114); conditions: small-molecule microarray, higher = more signal;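 also: probe is biotin-labelled aShh protein from a stem cell growth factor screen; measures binding of labelled protein to compounds printed on the slide; score merges feature fluorescence at 667 nm with signal-to-noise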
[18] = probe aNog binding to arrayed compounds – biochemical, biotinylated probe, 635/667 nm fluorescence, primary screen (AID 1115); conditions: small-molecule microarray, higher = more signal;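 also: probe is biotinylated aNog protein used at 0.15 µg/mL for 1 h at 4 C; z-score combines 667 nm fluorescence of each spot with its signal to noise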
[19] = target: Torsin-1A-interacting protein 1 (Homo sapiens) (UniProt Q5JTV8); test: compound microarray binding of lysate hLAP1 – cell lysate, small-molecule microarray, COS7 lysate, 635/667 nm fluorescence, primary screen (AID 1116); conditions: 635 nm fluorescence, higher = more signal
Chain of Torsin-1A-interacting protein 1 (Homo sapiens) (Q5JTV8 whole entry, looked up): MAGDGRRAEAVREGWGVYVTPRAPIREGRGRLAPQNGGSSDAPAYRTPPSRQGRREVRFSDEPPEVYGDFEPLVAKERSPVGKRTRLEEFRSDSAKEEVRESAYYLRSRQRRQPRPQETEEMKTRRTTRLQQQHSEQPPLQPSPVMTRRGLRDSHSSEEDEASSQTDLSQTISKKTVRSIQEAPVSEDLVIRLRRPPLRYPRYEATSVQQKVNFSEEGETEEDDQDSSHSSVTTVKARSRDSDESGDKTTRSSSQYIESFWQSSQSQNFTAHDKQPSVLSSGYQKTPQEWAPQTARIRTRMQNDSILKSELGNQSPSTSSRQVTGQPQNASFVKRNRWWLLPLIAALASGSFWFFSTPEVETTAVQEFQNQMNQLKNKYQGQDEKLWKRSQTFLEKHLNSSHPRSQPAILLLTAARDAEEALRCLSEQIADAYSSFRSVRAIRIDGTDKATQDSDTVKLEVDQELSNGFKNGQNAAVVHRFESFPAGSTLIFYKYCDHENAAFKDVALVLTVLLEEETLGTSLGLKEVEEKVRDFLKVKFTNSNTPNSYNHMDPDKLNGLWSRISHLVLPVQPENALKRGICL

[20] = target: Alpha-bungarotoxin (Bungarus multicinctus) (UniProt P60615); test: compounds binding labelled alpha-BTX control protein – biochemical, small-molecule microarray, Alexa647 label, 635/667 nm fluorescence, artefact control for SMM control protein annotation, profiling panel (AID 1117); conditions: alpha-BTX-A647 binding fluorescence, higher = more signal
Chain of Alpha-bungarotoxin (Bungarus multicinctus) (P60615 whole entry, looked up): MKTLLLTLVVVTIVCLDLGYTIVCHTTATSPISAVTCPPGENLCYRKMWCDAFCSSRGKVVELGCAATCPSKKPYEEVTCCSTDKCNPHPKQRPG

Row | SMILES | composite z-score [1] | composite z-score [2] | composite z-score [3] | z-score [4] | composite z-score [5] | composite z-score [6] | composite z-score [7] | composite z-score [8] | composite z-score [9] | composite z-score [10] | composite z-score [11] | z-score [12] | composite z-score [13] | composite z-score [14] | composite z-score [15] | composite z-score [16] | composite z-score [17] | composite z-score [18] | composite z-score [19] | composite z-score [20]
1 | COc1ccc([Si](C)(C)[C@H]2[C@H](CC(=O)N(CCO)Cc3ccccc3)O[C@@]3(C(=O)N(C)c4ccccc43)[C@@H]2C)cc1 | 0.624 | -0.29 | -0.519 | -1.44 (inactive) | 1.19 | 0.25 | 0.631 | 0.996 | 1.05 | 0.92 | 1.3 | -3.22 | 0.664 | -0.416 | -0.398 | -0.0182 | -0.141 | -0.52 | 0.188 | 0.238
2 | COCCOC(=O)N1C(=O)[C@@]2(c3cc(C#CCC(C(=O)OC)C(=O)OC)ccc31)[C@H](C(=O)N1CCN(c3ncccn3)CC1)[C@H]1C(=O)O[C@H](c3ccccc3)[C@H](c3ccccc3)N1[C@@H]2c1ccc(O)cc1 | 1.25 | 0.2 | 0.733 | -1.15 (inactive) | 0.589 | 0.845 | 0.279 | 0.698 | 0.0392 | 0.283 | 0.435 | -0.513 | 0.394 | 1.22 | 0.601 | 0.0077 | 0.272 | 0.0574 | 0.518 | 1.71
3 | C=CCOC(=O)[C@@H]1[C@H]2C(=O)O[C@H](c3ccccc3)[C@H](c3ccccc3)N2[C@H](c2ccc(OCCOC(=O)[C@H]3C[C@H]4C(=O)N5CCC[C@H]5C(=O)N4[C@H]3c3ccc(O)cc3)cc2)[C@@]12C(=O)Nc1ccccc12 | 1.04 | 0.264 | 0.573 | -1.3 (inactive) | 0.883 | 1.18 | 0.689 | 1.34 | 0.921 | 0.668 | -0.747 | -1.31 | 0.382 | 1.27 | 0.699 | 0.0047 | 0.14 | 0.305 | 0.87 | 1.33
4 | C=CC[C@]1(C(N)=O)N=C(c2ccc(OCCCO)cc2)O[C@H]1c1ccccc1CN=[N+]=[N-] | 0.255 | 0.683 | 1.24 | -0.783 (inactive) | 0.0555 | 0.518 | -1.03 | -0.325 | -0.632 | 1.46 | 1.03 | -1.33 | -1.11 | 1.91 | 1.14 | -0.124 | -0.203 | 0.165 | 1.87 | 1.03
5 | CCOC(=O)C[C@H]1[C@H](OC(=O)c2ccccc2-c2ccccc2)[C@@H](NC(=O)C2CCCCC2)c2cc(OCCCO)ccc2N1C(=O)c1ccccc1 | 0.253 | -0.116 | -0.489 | -1.02 (inactive) | 1.43 | 0.524 | 0.797 | 0.437 | 0.436 | 0.16 | 0.0771 | -1.4 | 1.13 | -0.0784 | -0.083 | -0.213 | -0.283 | -0.0502 | 0.584 | 0.148
6 | C=CC[C@@]12N=C(c3ccc(OCCCO)cc3)O[C@@H]1c1ccccc1CN(Cc1ccccc1)C2=O | 1.67 | 0.761 | 0.757 | -0.291 (inactive) | 0.623 | 1.28 | -0.0152 | 0.0791 | 0.191 | 1.01 | 1.17 | -3.23 | -0.397 | 1.06 | 0.429 | -0.0403 | 0.116 | 0.87 | 1.08 | 1.56
